Laboratory results as given in PubChem BioAssay (EPA / NIEHS).
Where a structure was tested more than once in an assay, its records may differ in their call. Calls of active or inactive are those of the source. The calls were made as follows: active = hit-call score of the fitted dose curve at least 0.9, where 1 is the maximum; inactive = score below 0.9.

Test system: not listed separately
Assay: ATG_Sox_CIS: Attagene CIS-FACTORIAL HepG2 Assay for human SRY-box transcription factor (SOX) (AID 2282960)
Details: HepG2 Attagene cis-factorial SOX reporter, mRNA; actives raise or lower the signal
Method in brief: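 HepG2 cells transiently transfected with multiple cis-regulated reporter units, then dosed for 24 h. Reporter mRNA quantified by RT-PCR, fluorescent labelling, HpaI digestion and capillary electrophoresis; bidirectional fit versus DMSO.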

Q: For `C=C(C)C(=O)OCCC(F)(F)C(F)(F)C(F)(F)C(F)(F)C(F)(C(F)(F)F)C(F)(F)F`, which outcome is on record?
A: inactive

Q: With `CCCCCCCCCCCCCCCC[N+](C)(C)Cc1ccccc1` as the molecule, how does the outcome read?
A: inactive

Q: With `CC(C)(C)C(=O)CC(=O)C(F)(F)C(F)(F)C(F)(F)F` as the molecule, how does the outcome read?
A: inactive

Q: With `C(=C(c1ccccc1)c1ccccc1)c1ccccc1` as the molecule, how does the outcome read?
A: inactive

Q: With `CCCCNc1ccccc1` as the molecule, how does the outcome read?
A: inactive

Q: For `O=C(O)C(F)(F)C(F)(F)C(F)(F)F`, which outcome is on record?
A: inactive

Q: Which outcome does the source give for `FC(F)(F)C(F)(F)C(F)(F)N(C(F)(F)C(F)(F)C(F)(F)F)C(F)(F)C(F)(F)C(F)(F)F` here?
A: inactive

Q: For `O=S(=O)(OCC(F)F)C(F)(F)F`, which outcome is on record?
A: inactive

Q: Which outcome does the source give for `COC(OC(C)=O)c1ccccc1` (stereo not given) here?
A: inactive

Q: With `FC(F)(Br)C(F)(F)C(F)(F)C(F)(F)C(F)(F)C(F)(F)Br` as the molecule, how does the outcome read?
A: inactive

Q: With `O=C(O)C(F)(OC(F)(F)C(F)(OC(F)(F)C(F)(F)C(F)(F)F)C(F)(F)F)C(F)(F)F` (stereo not given) as the molecule, how does the outcome read?
A: inactive

Q: With `O=C(O)C(F)(F)C(F)(F)C(F)(F)C(F)(F)C(F)(F)C(F)(F)C(F)(F)C(F)(F)C(F)(F)C(F)(F)C(F)(F)C(F)(F)C(F)(F)F` as the molecule, how does the outcome read?
A: inactive

Q: For `O=C(O)C(F)(F)C(F)(F)C(F)(F)C(F)(F)C(F)(F)C(F)(F)C(F)(F)C(F)(F)C(F)(F)C(F)F`, which outcome is on record?
A: inactive

Q: For `O=C(O)C(F)(F)C(F)(F)C(F)F`, which outcome is on record?
A: inactive

Q: Which outcome does the source give for `CCCCCCOC(=O)c1ccccc1O` here?
A: inactive

Q: With `NC(=O)C(F)(F)C(F)(F)C(F)(F)C(F)(F)F` as the molecule, how does the outcome read?
A: inactive

Q: For `FC(F)(F)C(F)(F)C(F)(F)C(F)(F)C(F)(F)C(F)(F)CC1CO1` (stereo not given), which outcome is on record?
A: inactive

Q: Which outcome does the source give for `FC1CC(F)(F)C(F)(F)C1(F)F` (stereo not given) here?
A: inactive

Q: With `CCCCOc1ccc(N)cc1` as the molecule, how does the outcome read?
A: inactive

Q: For `O=C(O)C(F)(F)C(F)(F)C(F)(F)C(F)(F)C(F)(F)C(F)(F)C(F)(F)C(F)(F)Cl`, which outcome is on record?
A: inactive

Q: For `CC(Cc1ccc(O)c(O)c1)C(C)Cc1ccc(O)c(O)c1` (stereo not given), which AC50 is on record?
A: 33.4 µM (active)

Q: For `FC(F)(F)C(F)(F)C(F)(F)C(F)(F)C(F)(F)C(F)(F)C(F)(F)I`, which outcome is on record?
A: inactive

Q: With `CCCCOCCOCCOC(=O)CCCCC(=O)OCCOCCOCCCC` as the molecule, how does the outcome read?
A: inactive

Q: For `OCCCC(F)(F)C(F)(F)C(F)(F)C(F)(F)C(F)(F)C(F)(F)C(F)(F)F`, which AC50 is on record?
A: 68.9 µM (active)

Q: What about the outcome of the same molecule?
A: inactive

Q: For `CNC(=S)NC`, which outcome is on record?
A: inactive

Q: Which outcome does the source give for `[Co]` here?
A: inactive

Q: Which outcome does the source give for `C=CC(F)(F)C(F)(F)C(F)(F)C(F)(F)C(F)(F)C(F)(F)C(F)(F)C(F)(F)C=C` here?
A: inactive

Q: With `CCC(=O)OCCc1ccccc1` as the molecule, how does the outcome read?
A: inactive

Q: For `CC/C=C\CCOC(=O)c1ccccc1`, which outcome is on record?
A: inactive

Q: Which outcome does the source give for `O=C(C=Cc1ccccc1)OCC=Cc1ccccc1` here?
A: inactive

Q: Which outcome does the source give for `CCCCCCCOC(=O)c1ccccc1C(=O)OCCCCCCC` here?
A: inactive

Q: With `OCCCC(F)(F)C(F)(F)C(F)(F)F` as the molecule, how does the outcome read?
A: inactive

Q: With `CCCCCCC(C)OC(=O)CCCCC(=O)OC(C)CCCCCC` (stereo not given) as the molecule, how does the outcome read?
A: inactive

Q: With `OCC(F)(F)C(F)(F)C(F)(F)F` as the molecule, how does the outcome read?
A: inactive

Biological target: Transcription factor Sp1 (Homo sapiens) (UniProt P08047)
Assay: ATG_Sp1_CIS: Attagene CIS-FACTORIAL HepG2 Assay for human Specificity Protein 1 (Sp1) (AID 2282961)
Details: HepG2 Sp1 cis-reporter transcription, actives raise or lower the signal
Method in brief: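 HepG2 cells transiently transfected with multiplexed cis-regulated reporter constructs, chemical exposure 24 h. Reporter mRNA quantified by RT-PCR with capillary electrophoresis; bidirectional fit relative to DMSO.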

Transcription factor Sp1 (Homo sapiens), sequence (P08047 whole entry, looked up): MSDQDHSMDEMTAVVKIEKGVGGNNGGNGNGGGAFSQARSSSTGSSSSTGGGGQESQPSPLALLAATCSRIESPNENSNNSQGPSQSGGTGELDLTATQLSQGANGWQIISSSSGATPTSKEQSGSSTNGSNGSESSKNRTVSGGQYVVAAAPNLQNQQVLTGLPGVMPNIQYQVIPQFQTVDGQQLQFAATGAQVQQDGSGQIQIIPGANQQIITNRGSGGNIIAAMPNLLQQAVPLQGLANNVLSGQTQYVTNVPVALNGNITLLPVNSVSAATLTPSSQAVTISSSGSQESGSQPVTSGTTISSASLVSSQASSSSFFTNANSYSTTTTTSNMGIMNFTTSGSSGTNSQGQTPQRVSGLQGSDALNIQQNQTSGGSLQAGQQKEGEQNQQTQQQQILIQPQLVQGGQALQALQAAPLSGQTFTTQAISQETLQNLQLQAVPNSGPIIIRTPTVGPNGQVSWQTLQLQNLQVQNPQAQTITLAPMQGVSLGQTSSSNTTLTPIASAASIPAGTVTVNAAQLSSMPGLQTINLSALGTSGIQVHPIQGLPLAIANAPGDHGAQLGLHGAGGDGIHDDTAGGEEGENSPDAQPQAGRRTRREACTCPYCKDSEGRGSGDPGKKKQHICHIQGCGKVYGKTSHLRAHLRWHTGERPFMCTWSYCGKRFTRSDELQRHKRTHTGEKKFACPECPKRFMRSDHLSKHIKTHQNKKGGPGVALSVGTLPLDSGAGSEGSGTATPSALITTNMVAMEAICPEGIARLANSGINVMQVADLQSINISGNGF

Q: Which outcome does the source give for `C=C(C)C(=O)OCCC(F)(F)C(F)(F)C(F)(F)C(F)(F)C(F)(C(F)(F)F)C(F)(F)F` here?
A: inactive

Q: With `CCCCCCCCCCCCCCCC[N+](C)(C)Cc1ccccc1` as the molecule, how does the AC50 read?
A: 132 µM (active)

Q: For `CC(C)(C)C(=O)CC(=O)C(F)(F)C(F)(F)C(F)(F)F`, which outcome is on record?
A: inactive

Q: Which outcome does the source give for `C(=C(c1ccccc1)c1ccccc1)c1ccccc1` here?
A: inactive

Q: For `CCCCNc1ccccc1`, which outcome is on record?
A: inactive

Q: For `O=C(O)C(F)(F)C(F)(F)C(F)(F)F`, which outcome is on record?
A: inactive

Q: Which outcome does the source give for `FC(F)(F)C(F)(F)C(F)(F)N(C(F)(F)C(F)(F)C(F)(F)F)C(F)(F)C(F)(F)C(F)(F)F` here?
A: inactive

Q: Which outcome does the source give for `O=S(=O)(OCC(F)F)C(F)(F)F` here?
A: inactive

Q: For `COC(OC(C)=O)c1ccccc1` (stereo not given), which outcome is on record?
A: inactive

Q: For `FC(F)(Br)C(F)(F)C(F)(F)C(F)(F)C(F)(F)C(F)(F)Br`, which outcome is on record?
A: inactive

Q: With `O=C(O)C(F)(OC(F)(F)C(F)(OC(F)(F)C(F)(F)C(F)(F)F)C(F)(F)F)C(F)(F)F` (stereo not given) as the molecule, how does the outcome read?
A: inactive

Q: For `O=C(O)C(F)(F)C(F)(F)C(F)(F)C(F)(F)C(F)(F)C(F)(F)C(F)(F)C(F)(F)C(F)(F)C(F)(F)C(F)(F)C(F)(F)C(F)(F)F`, which outcome is on record?
A: inactive

Q: For `O=C(O)C(F)(F)C(F)(F)C(F)(F)C(F)(F)C(F)(F)C(F)(F)C(F)(F)C(F)(F)C(F)(F)C(F)F`, which outcome is on record?
A: inactive

Q: For `O=C(O)C(F)(F)C(F)(F)C(F)F`, which outcome is on record?
A: inactive

Q: With `CCCCCCOC(=O)c1ccccc1O` as the molecule, how does the outcome read?
A: inactive

Q: Which outcome does the source give for `NC(=O)C(F)(F)C(F)(F)C(F)(F)C(F)(F)F` here?
A: inactive

Q: Which outcome does the source give for `FC(F)(F)C(F)(F)C(F)(F)C(F)(F)C(F)(F)C(F)(F)CC1CO1` (stereo not given) here?
A: inactive

Q: With `FC1CC(F)(F)C(F)(F)C1(F)F` (stereo not given) as the molecule, how does the outcome read?
A: inactive

Q: With `CCCCOc1ccc(N)cc1` as the molecule, how does the outcome read?
A: inactive

Q: With `O=C(O)C(F)(F)C(F)(F)C(F)(F)C(F)(F)C(F)(F)C(F)(F)C(F)(F)C(F)(F)Cl` as the molecule, how does the outcome read?
A: inactive

Q: With `CC(Cc1ccc(O)c(O)c1)C(C)Cc1ccc(O)c(O)c1` (stereo not given) as the molecule, how does the AC50 read?
A: 8.73 µM (active)

Q: For `FC(F)(F)C(F)(F)C(F)(F)C(F)(F)C(F)(F)C(F)(F)C(F)(F)I`, which outcome is on record?
A: inactive

Q: Which outcome does the source give for `CCCCOCCOCCOC(=O)CCCCC(=O)OCCOCCOCCCC` here?
A: inactive

Q: Which AC50 does the source give for `OCCCC(F)(F)C(F)(F)C(F)(F)C(F)(F)C(F)(F)C(F)(F)C(F)(F)F` here?
A: 96.5 µM (active)

Q: What about the outcome of the same molecule?
A: inactive

Q: For `CNC(=S)NC`, which outcome is on record?
A: inactive

Q: Which outcome does the source give for `[Co]` here?
A: inactive

Q: For `C=CC(F)(F)C(F)(F)C(F)(F)C(F)(F)C(F)(F)C(F)(F)C(F)(F)C(F)(F)C=C`, which outcome is on record?
A: inactive

Q: Which outcome does the source give for `CCC(=O)OCCc1ccccc1` here?
A: inactive

Q: Which outcome does the source give for `CC/C=C\CCOC(=O)c1ccccc1` here?
A: inactive

Q: Which outcome does the source give for `O=C(C=Cc1ccccc1)OCC=Cc1ccccc1` here?
A: inactive

Q: With `CCCCCCCOC(=O)c1ccccc1C(=O)OCCCCCCC` as the molecule, how does the outcome read?
A: inactive

Q: Which outcome does the source give for `OCCCC(F)(F)C(F)(F)C(F)(F)F` here?
A: inactive

Q: With `CCCCCCC(C)OC(=O)CCCCC(=O)OC(C)CCCCCC` (stereo not given) as the molecule, how does the outcome read?
A: inactive

Q: Which outcome does the source give for `OCC(F)(F)C(F)(F)C(F)(F)F` here?
A: inactive
